SARS PLP yeast = blocks SARS-CoV papain-like protease in a yeast assay; Potency, µM (titrated, usually from 32.9 µM), for inactives: at the highest dose activity, positive = growth rescue, most hits filed as activators; S. cerevisiae expressing SARS-CoV PLpro, growth rescue; 0.19% of 330,000 active; further: potency means the concentration at half of the fitted maximal effect; 0% is about no effect; nearly all actives have a fitted effect of over 55% in size
Shiga inhibitor = blocks Shiga toxin action in Vero cells; Vero cells, Shiga toxin protein synthesis inhibition reporter; inhibition, % at 38.7 µM; AID 2315; 9.2% of 290,000 active; in the data active means inhibition mostly above about 28%, no sharp cut-off; inactive means mostly below about 43%; further: 0% is about no effect
Tb PYK inh = T. brucei pyruvate kinase inhibition; Q57TT1; TbPYK enzyme, Kinase-Glo Plus ATP luminescence, 45 min; Potency, µM (highest dose often 76.8 µM), for the others: at the top dose activity, negative = inhibition, usual class: inhibitors; 0.12% of 410,000 active; AID 624173; active means well fitted curve in the direction sought with a large enough effect; inconclusive means small, poorly fitted or top-dose-only effect, or another doubt; inactive means no such curve, though single readings can be large; an effect the other way counts as inactive or inconclusive; further: potency means the concentration at half of the fitted maximal effect; on the % scale 0 is the no-effect control and ±100 the full control effect; nearly all actives have a fitted effect of over 50% in size
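TbPYK + substrate in 50 mM TEA pH 7.2, 100 mM KCl, 10 mM MgCl2, 0.05% BSA, 0.01% Tween-20; cpd pinned; ADP 130 uM final; 45 min RT; Kinase-Glo Plus 10 min; luminescence endpoint.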
NS1 function inh = inhibitors of influenza NS1 protein function; AID 2326; Potency, µM (series often up to 46.1 µM), for inactives: top-dose activity, positive = more growth; 0.4% of 270,000 active; further: potency means the concentration at half of the fitted maximal effect; actives are rising curves; nearly all actives have a fitted effect of over 50% in size
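In this qHTS, NS1 from influenza A is expressed in budding yeast, where it slows growth. Cells are switched from glucose to 2% galactose medium (pH 6.0, -URA), treated with compound, and growth recovery is read at OD600.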
Cycloheximide cs = counter-screen for Shiga toxin inhibitors: cycloheximide protein synthesis inhibition; cell reporter, cycloheximide protein synthesis inhibition counterscreen; max response, %; 12% of 300,000 active; in the data active means max response mostly above about 13%, no sharp cut-off; inactive means mostly below about 14%; further: read at 38.3 µM for the half of the compounds with a filed dose; 0% is about no effect
LmPK inh = LmPK (Leishmania mexicana) enzyme inhibition; Q27686; purified LmPK, Kinase-Glo ATP luminescence, 1 h; Potency, µM (series often up to 57.5 µM), for the others: top-dose activity change, negative = inhibition, actives largely listed as inhibitors; 0.37% of 290,000 active; AID 1721; active means well fitted curve in the direction sought with a large enough effect; inconclusive means small, poorly fitted or top-dose-only effect, or another doubt; inactive means no such curve, though single readings can be large; an effect the other way counts as inactive or inconclusive; further: potency means the concentration at half of the fitted maximal effect; on the % scale 0 is the no-effect control and ±100 the full control effect
Target sequence (Q27686 whole entry, looked up): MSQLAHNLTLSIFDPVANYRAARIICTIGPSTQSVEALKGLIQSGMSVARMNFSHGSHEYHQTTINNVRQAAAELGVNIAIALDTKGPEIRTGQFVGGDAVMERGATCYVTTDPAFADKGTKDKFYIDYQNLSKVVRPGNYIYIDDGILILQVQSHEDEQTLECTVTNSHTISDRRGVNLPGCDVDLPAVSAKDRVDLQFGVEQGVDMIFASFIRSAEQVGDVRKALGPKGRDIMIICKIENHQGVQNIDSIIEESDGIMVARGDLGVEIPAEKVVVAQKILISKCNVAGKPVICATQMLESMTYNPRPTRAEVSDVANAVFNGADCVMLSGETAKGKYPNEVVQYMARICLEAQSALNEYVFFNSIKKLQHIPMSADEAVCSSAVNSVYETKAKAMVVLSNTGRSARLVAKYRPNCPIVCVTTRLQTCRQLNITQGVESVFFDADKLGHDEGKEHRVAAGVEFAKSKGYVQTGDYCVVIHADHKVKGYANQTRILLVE
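In 50 mM imidazole pH 7.2 with 7 mM MgCl2, LmPK (0.1 nM) turned over PEP (0.5 mM) and ADP (0.1 mM) for 1 h at room temperature. Luciferase read-out of ATP.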
An asterisk follows results filed as active. Shown is part of a subset that was picked to be rich in hits. Unless noted, the call rests on the fitted dose curve.

How did OCc1ccccn1 do in these assays?
Tb PYK inh: -0.7%

How did Cc1ccccc1N(CC(=O)NCCc1ccccc1)C(=O)c1csnn1 do in these assays?
SARS PLP yeast: -1.2%; Shiga inhibitor: -2.7; Tb PYK inh: 1.2%; NS1 function inh: -2.2%; Cycloheximide cs: -4.6; LmPK inh: -3.4%

Results for CC(C)C[C@H](NC(=O)CNC(=O)[C@H](C)NC(=O)[C@H](CC(C)C)NC(=O)[C@H](CCCNC(=N)N)NC(=O)[C@H](Cc1cnc[nH]1)NC(=O)[C@@H](NC(=O)[C@@H](N)C(C)C)[C@@H](C)O)C(=O)N[C@@H](CC(C)C)C(=O)N[C@@H](CO)C(=O)N[C@@H](CCCNC(=N)N)C(=O)N[C@@H](CO)C(=O)NCC(=O)NCC(=O)N[C@H](C(=O)N[C@H](C(=O)N[C@@H](CCCCN)C(=O)N[C@@H](CC(N)=O)C(=O)N[C@@H](CC(N)=O)C(=O)N[C@@H](Cc1ccccc1)C(=O)N[C@H](C(=O)N1CCC[C@H]1C(=O)N[C@H](C(=O)N[C@@H](CC(N)=O)C(=O)N[C@H](C(=O)NCC(=O)N[C@@H](CO)C(=O)N[C@@H](CCCCN)C(=O)N[C@@H](C)C(=O)N[C@@H](Cc1ccccc1)C(N)=O)C(C)C)[C@@H](C)O)C(C)C)C(C)C)C(C)C ?
Shiga inhibitor: -2.6; Cycloheximide cs: -7.2

Results for COc1ccc2c(c1OC)C(=O)N(c1ccc(C)cc1)C2 ?
SARS PLP yeast: 1.1%; Shiga inhibitor: 86.5*; Tb PYK inh: 1.9%; NS1 function inh: -32.0%; Cycloheximide cs: 54.1*; LmPK inh: -7.6%

How did COc1ccc(NC(=O)c2oc3ccccc3c2NC(=O)C2CCCO2)cc1OC (centres undefined) do in these assays?
SARS PLP yeast: 1.2%; Shiga inhibitor: 28.8; Tb PYK inh: 0.5%; Cycloheximide cs: 36.6*; LmPK inh: -6.0%

Results for CC(=O)N/C(N)=N/c1nc2cc([N+](=O)[O-])ccc2o1 ?
SARS PLP yeast: -1.1%; Shiga inhibitor: 81.2; Tb PYK inh: 0.2%; NS1 function inh: 8.1%; Cycloheximide cs: 27.1*; LmPK inh: -7.1%

What do the screens show for `O=C(COC(=O)COc1ccccc1[N+](=O)[O-])NCc1ccc2c(c1)OCO2`?
SARS PLP yeast: -4.1%; Tb PYK inh: 2.7%

Results for O=C(CSc1nnc(-c2cccs2)n1-c1ccccc1)c1ccc2c(c1)OCCO2 ?
SARS PLP yeast: -3.5%; Shiga inhibitor: -13.7; Tb PYK inh: -7.3%; NS1 function inh: -3.0%; Cycloheximide cs: -7.3; LmPK inh: 3.6%

How did Cc1ccc(S(=O)(=O)N2CCOCC2)cc1C(=O)Nc1ccc(-c2cn3ccsc3n2)cc1 do in these assays?
SARS PLP yeast: 0.2%; Shiga inhibitor: 18.1; Tb PYK inh: 0.2%; NS1 function inh: inconclusive; Cycloheximide cs: 20.2*; LmPK inh: -0.4%

Results for CC(OC(=O)c1ccco1)C(=O)NC1CCCCC1 (centres undefined) ?
SARS PLP yeast: -3.8%; Shiga inhibitor: -19.6; Tb PYK inh: -7.2%; NS1 function inh: -7.8%; Cycloheximide cs: -3.3; LmPK inh: -3.4%

How did Cc1ccc(S(=O)(=O)NNC(=S)Nc2ccc(Cl)cc2)cc1 do in these assays?
SARS PLP yeast: -1.5%; Shiga inhibitor: 4.0; Tb PYK inh: 5.5%; NS1 function inh: -15.5%; Cycloheximide cs: -0.5; LmPK inh: -14.5%

What do the screens show for `c1ccc2cc(OCCCn3ccnc3)ccc2c1`?
SARS PLP yeast: -5.2%; Shiga inhibitor: 17.4; Tb PYK inh: 6.6%; NS1 function inh: -3.9%; Cycloheximide cs: 16.7*; LmPK inh: -1.8%

How did Cc1ccc2nc(/C(C#N)=C/c3ccc(-c4ccccc4C(=O)O)o3)[nH]c2c1 do in these assays?
SARS PLP yeast: 1.6%; Shiga inhibitor: -1.8; Tb PYK inh: -0.6%; NS1 function inh: 9.7%; Cycloheximide cs: 15.2; LmPK inh: -0.7%

What do the screens show for `CCCn1c2ccccc2c2cnn(CC(=O)NCCc3ccc(OCC)c(OCC)c3)c(=O)c21`?
Tb PYK inh: 0.5%

Results for CN(C)C(=O)NC1CCCCCCC1 ?
Shiga inhibitor: -6.2; Cycloheximide cs: 0.6

How did O=C(Nc1nc2ccsc2c(=O)s1)c1ccc(F)cc1Cl do in these assays?
SARS PLP yeast: 0.1%; Shiga inhibitor: 73.4*; Tb PYK inh: -1.7%; NS1 function inh: -2.7%; Cycloheximide cs: 33.0*; LmPK inh: 1.7%

How did CCOC(=O)c1c(NCc2ccc3c(c2)OCO3)c2ccccc2[nH]c1=O do in these assays?
SARS PLP yeast: -5.8%; Shiga inhibitor: 10.2; Tb PYK inh: -1.0%; NS1 function inh: -9.5%; Cycloheximide cs: 19.2*; LmPK inh: -4.3%

Results for Cc1ccccc1NC(=O)Nc1ccc(C(F)(F)F)cc1 ?
SARS PLP yeast: -2.4%; Shiga inhibitor: 56.1*; Tb PYK inh: 1.2%; NS1 function inh: -7.0%; Cycloheximide cs: 23.2*; LmPK inh: -3.2%

Results for O=C(N/N=C/c1cccc2cccnc12)c1ccccc1O ?
SARS PLP yeast: -3.0%; Shiga inhibitor: 83.9*; Tb PYK inh: 0.4%; NS1 function inh: -66.0%; Cycloheximide cs: 32.1*; LmPK inh: -2.7%

How did CCOC(=O)C1=C(C)N=c2s/c(=C/c3ccco3)c(=O)n2C1c1cccc(OC)c1 (centres undefined) do in these assays?
SARS PLP yeast: -15.6%; Shiga inhibitor: 32.6; Tb PYK inh: -10.8%; NS1 function inh: inconclusive; Cycloheximide cs: 20.6*; LmPK inh: 6.3%

What do the screens show for `COC(=O)c1ccc(OCc2cc(=O)n3ccsc3n2)cc1`?
SARS PLP yeast: 2.8%; Shiga inhibitor: 141.8*; Tb PYK inh: 0.7%; NS1 function inh: -7.6%; Cycloheximide cs: 49.4*; LmPK inh: -23.3%

How did N#C/C(=C\c1c(N2CCCCC2)nc2ccccn2c1=O)C(=O)NCc1ccco1 do in these assays?
SARS PLP yeast: -5.3%; Shiga inhibitor: 3.6; Tb PYK inh: 2.3%; NS1 function inh: -7.6%; Cycloheximide cs: 6.3; LmPK inh: -0.8%

How did O=C(NCC1CC1)c1ccc2c3n(nc2c1)-c1ccccc1CO3 do in these assays?
SARS PLP yeast: -9.1%; Shiga inhibitor: 91.9*; Tb PYK inh: inconclusive; NS1 function inh: -72.5%; Cycloheximide cs: 30.4*; LmPK inh: 14.1µM*

How did CC(=O)N/C(=N/c1nc(C)cc(C)n1)Nc1ccc(C)cc1Cl do in these assays?
SARS PLP yeast: 3.6%; Shiga inhibitor: -4.6; Tb PYK inh: -4.5%; NS1 function inh: -0.7%; Cycloheximide cs: 2.5; LmPK inh: 0.3%

What do the screens show for `CC1=NN(c2nc(-c3ccc(C)cc3)cs2)C(=O)C1N=Nc1cccc(C)c1` (centres undefined)?
SARS PLP yeast: -0.2%; Shiga inhibitor: 28.7; Tb PYK inh: -2.0%; NS1 function inh: 8.7%; Cycloheximide cs: 20.4*; LmPK inh: -6.0%

Results for Cc1cc(C)n(-c2cc(C(C)(C)C)nc3c(-c4ccccc4)cnn23)n1 ?
SARS PLP yeast: -1.1%; Shiga inhibitor: 90.5*; Tb PYK inh: 1.0%; NS1 function inh: -0.1%; Cycloheximide cs: 54.3*; LmPK inh: 4.3%

What do the screens show for `O=C(NCCSCc1cccc(Cl)c1)C1CCN(S(=O)(=O)Cc2ccccc2)CC1`?
Tb PYK inh: 2.4%

What do the screens show for `COc1ccc(OCC(=O)Nc2ccc3oc(=O)ccc3c2)cc1`?
SARS PLP yeast: -0.2%; Shiga inhibitor: -15.3; Tb PYK inh: -4.1%; NS1 function inh: 5.9%; Cycloheximide cs: -0.2; LmPK inh: -0.7%

How did CC(=O)N1CCN(C(=O)c2ccc(Cl)c(NC(=O)c3cccs3)c2)CC1 do in these assays?
SARS PLP yeast: 2.0%; Tb PYK inh: 2.3%

Compound activity as filed in PubChem.
